Bioassay records from PubChem BioAssay.
GCN5L2 inh – qHTS Assay for Inhibitors of GCN5L2 | GCN5L2 HAT assay, ThioGlo1 CoA-SH fluorescence | Histone acetyltransferase KAT2A (Homo sapiens), Q92830 | 390,000 tested, 0.21% active | Potency, µM (doses to about 58.9 µM), for inactives: top-dose activity change, negative = inhibition, usual class: inhibitors; further: on the % scale 0 is the no-effect control and ±100 the full control effect
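Compounds, pin-transferred from DMSO stocks, meet 20nM GCN5L2 for 15 min before the reaction begins with H3(1-25) peptide (75uM) and acetyl-CoA (70uM). Thiol-reactive ThioGlo1 reports CoA release over 20 min at room temperature.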
PTHR1 ag – qHTS for PTHR1 Agonists: Primary Screen; Parathyroid hormone/parathyroid hormone-related peptide receptor (Homo sapiens), Q03431; HEK293 GP2 PTHR1 cells, GloSensor cAMP luminescence, 1 h; Potency, µM (doses to about 115 µM), for inactives: at the top dose activation, hits mostly activators; 410,000 tested, 0.075% active; AID 743266, 2014; further: nearly all actives have a fitted effect of over 55% in size
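HEK-293-derived GP2 cells expressing PTHR1 and a GloSensor cAMP reporter, 3,000/well, plated overnight, given luciferin plus IBMX (each 0.5 mM as added) for 1 h at 37 °C, then compound for 1 h at 37 °C. Luminescence was read after 15 min at room temperature.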
HEK293 tox – qHTS of GLP-1 Receptor Inverse Agonists: Cytotox Screen. Potency, µM (top dose mostly 38.3 µM), without a hit: at the top dose activity change, negative = inhibition, most hits filed as inhibitors. 410,000 tested, 0.13% active. HEK293 cAMP-luciferase reporter cells, luminescence, 24 h;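 further: loss of luciferase light is scored as toxicity; on the % scale 0 is the no-effect control and ±100 the full control effect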
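Luminescence readout: signal drop marks cytotoxicity. Plated cells grew 12 h at 37 °C, 5% CO2, received 23 nL compound for 24 h, then got luciferase reagent, read after 12 min at RT.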
GLP1R inv ag – qHTS of GLP-1 Receptor Inverse Agonists (Inhibition Mode) | Glucagon-like peptide 1 receptor (Homo sapiens), P43220 | HEK293 GLP-1R CRE-luciferase, luminescence, 24 h; GLP-1R form is constitutively active | 410,000 tested, 1.6% active | Potency, µM (doses to about 38.3 µM), for the others: at the highest dose activity change, negative = inhibition, hits mostly inhibitors; further: on the % scale 0 is the no-effect control and ±100 the full control effect; nearly all actives have a fitted effect of over 55% in size
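HEK293 cells stably co-expressing a cAMP-responsive luciferase reporter and constitutively active GLP-1R were seeded, incubated 12 h, then exposed to compounds for 24 h at 37 C. Luminescence was read 12 min after detection reagent; inverse agonists lower signal.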
GLP-1R agonist – qHTS of GLP-1 Receptor Agonists. Glucagon-like peptide 1 receptor (Homo sapiens), P43220. HEK293 GLP-1R CRE-luciferase, luminescence, 4-6 h; cells express a hypersensitive GLP-1R form. Potency, µM (top dose mostly 45.6 µM), for the others: top-dose activation, actives largely listed as activators. 380,000 tested, 0.007% active; further: % of control where 0% means no effect
RGS4 inhibitor – Inhibitors of Regulator of G Protein Signaling (RGS) 4: qHTS; Regulator of G-protein signaling 4 (Homo sapiens), P49798; Transcreener GDP fluorescence polarization, RGS4-accelerated GTP hydrolysis; Potency, µM (top dose mostly 114 µM), without a hit: top-dose activity change, negative = inhibition, actives largely listed as inhibitors; 390,000 tested, 0.039% active; AID 504845, 2011; further: on the % scale 0 is the no-effect control and ±100 the full control effect; nearly all actives have a fitted effect of over 75% in size
Target sequence (P49798 whole entry, looked up): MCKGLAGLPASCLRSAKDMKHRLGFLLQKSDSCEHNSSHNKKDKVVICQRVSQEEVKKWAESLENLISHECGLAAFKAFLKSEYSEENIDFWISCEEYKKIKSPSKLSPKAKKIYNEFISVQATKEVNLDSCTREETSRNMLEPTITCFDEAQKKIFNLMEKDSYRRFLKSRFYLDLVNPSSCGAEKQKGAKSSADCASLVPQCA
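MLSMR compounds (23 nl, pin-transferred) preincubated 10 min at room temperature with a 500nM (2x) first reagent, then RGS4 at 900nM (2x) plus Transcreener GDP mix added; fluorescence polarization (620/688 nm) read before and after 90 min at 30 °C.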
* hit, by the source's call. Most compounds without a hit are left out; they make up all but 1.8% or so of the library. The call rests on the fitted dose curve; in most records, active means well fitted curve in the direction sought with a large enough effect; inconclusive means small, poorly fitted or top-dose-only effect, or another doubt; inactive means no such curve, though single readings can be large; an effect the other way counts as inactive or inconclusive. Potency means the concentration at half of the fitted maximal effect.

`O=C(N/N=C/c1cn(Cc2ccccc2)c2ccccc12)c1ccncc1` gave GCN5L2 inh -6.4%, PTHR1 ag -23.7%, HEK293 tox -0.4%, GLP1R inv ag inconclusive, GLP-1R agonist 13.5% and RGS4 inhibitor -15.3%.
COc1ccc(CNC(=O)/C=C/c2ccc(S(=O)(=O)N3CCOCC3)cc2)cc1 was read as GCN5L2 inh -0.7%, PTHR1 ag -29.5%, HEK293 tox 4.9%, GLP1R inv ag -1.0%, GLP-1R agonist 3.0% and RGS4 inhibitor 29.5%.
For O=C(O)CC(Sc1n[nH]c(=S)s1)C(=O)O (stereo not given) the results were GCN5L2 inh 31.6µM*, PTHR1 ag inactive, HEK293 tox 1.2%, GLP1R inv ag 5.6%, GLP-1R agonist -7.1% and RGS4 inhibitor -31.4%.
For O=C(CSc1cccc[n+]1[O-])Nc1c(Br)cc([N+](=O)[O-])cc1Br the results were GCN5L2 inh -1.0%, PTHR1 ag inconclusive, HEK293 tox -4.4%, GLP1R inv ag 10.3%, GLP-1R agonist -2.6% and RGS4 inhibitor 17.2%.
For COc1ccc(C2Nc3ccccc3C(=O)N2c2ccc(Cl)cc2)cc1COc1ccc(NC(C)=O)cc1 (stereo not given) the results were RGS4 inhibitor -36.1%.
`CCc1occc(=O)c1Oc1cc(NN2CCCCC2)c([N+](=O)[O-])cc1[N+](=O)[O-]` gave GCN5L2 inh -4.9%, PTHR1 ag -33.3%, HEK293 tox inconclusive, GLP1R inv ag inconclusive, GLP-1R agonist -2.9% and RGS4 inhibitor -25.9%.
For COc1ccc(C2=C(C)C(=NCCCN3CCN(c4cc(Cl)ccc4C)CC3)NS2(=O)=O)cc1 the results were GCN5L2 inh -9.0%, PTHR1 ag inactive, HEK293 tox -5.1%, GLP1R inv ag 8.91µM* and RGS4 inhibitor -11.9%.
`Cc1cc(Br)ccc1NC(=O)c1cc2c(s1)-c1ccccc1SC2` gave GCN5L2 inh -8.7%, PTHR1 ag inactive, HEK293 tox -6.9%, GLP1R inv ag 10µM* and RGS4 inhibitor -1.1%.
Screening CCOC(=O)N1CCc2c(sc(NCc3ccc(N(CC)CC)cc3)c2C(=O)Nc2cc(OC)ccc2OC)C1 returned GCN5L2 inh -13.5%, PTHR1 ag 39.8µM*, HEK293 tox -1.4%, GLP1R inv ag -7.2% and RGS4 inhibitor -46.0%.
COc1ccc(OC)c(C2CC(=O)c3c([nH]c(C(=O)OC4CCC(C)CC4)c3C)C2)c1 (stereo not given) was read as GCN5L2 inh -6.3%, PTHR1 ag inactive, HEK293 tox -9.0%, GLP1R inv ag inconclusive and RGS4 inhibitor -12.2%.
Screening C/C(=N\NC(=S)NCc1ccccc1)c1ccc(Cl)s1 returned GCN5L2 inh -6.0%, PTHR1 ag -20.9%, HEK293 tox 8.7%, GLP1R inv ag -5.9%, GLP-1R agonist 15.7% and RGS4 inhibitor -16.6%.
For CC1=C/C(=N\NC(=S)Nc2cccnc2)CC(C)(C)C1 the results were GCN5L2 inh -7.8%, PTHR1 ag inactive, HEK293 tox 1µM*, GLP1R inv ag 3.98µM*, GLP-1R agonist 8.7% and RGS4 inhibitor -41.1%.
For COc1ccc(NC(=O)c2c(C)noc2C(C)C)cc1S(=O)(=O)N1CCCCC1 the results were GCN5L2 inh 0.4%, PTHR1 ag -6.9%, HEK293 tox -18.2%, GLP1R inv ag -13.5%, GLP-1R agonist -2.9% and RGS4 inhibitor -41.9%.
CCOc1cc(-c2ccc3c(c2)OCO3)cc(=[O+]CC)c2c(C)oc(C)c12 was read as RGS4 inhibitor -22.4%.
